# TEAD-YAP block: TEAD-YAP interaction inhibition | AID 1259422 | inhibition, % at 9.12 µM | HEK-TIYL cells, TEAD-Gal4/YAP UAS-luciferase luminescence | hit rate 1.4% among 640,000; in the data active = inhibition above about 32%;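 note: 0% = median of test compound wells and 100% = reference inhibitor wells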
# GPR151 activ: activators of human GPR151. hit rate 1% among 650,000. PathHunter beta-arrestin GPR151 cells, luminescence. AID 1508602. activation, % at 11.2 µM. Q8TDV0; in the data active = activation above about 4.9%;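 note: 0% = median of compound wells and 100% = cells with positive control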
# Target sequence (Q8TDV0 whole entry, looked up): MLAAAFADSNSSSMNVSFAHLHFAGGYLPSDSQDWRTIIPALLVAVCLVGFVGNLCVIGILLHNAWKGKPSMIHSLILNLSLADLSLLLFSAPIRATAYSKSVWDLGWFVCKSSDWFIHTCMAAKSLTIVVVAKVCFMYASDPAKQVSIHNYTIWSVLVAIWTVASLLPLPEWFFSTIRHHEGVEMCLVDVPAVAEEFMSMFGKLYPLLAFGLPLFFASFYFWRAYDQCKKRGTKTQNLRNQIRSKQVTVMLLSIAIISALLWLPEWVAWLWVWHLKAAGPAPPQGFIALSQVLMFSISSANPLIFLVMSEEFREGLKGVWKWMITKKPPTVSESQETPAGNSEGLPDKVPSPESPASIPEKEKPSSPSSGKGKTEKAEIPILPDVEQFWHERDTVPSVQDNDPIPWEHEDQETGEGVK
# FBW7 act: human FBW7 E3 ligase activation, primary screen | AlphaScreen FBW7–phospho-cyclin E peptide binding, activator screen | normalized activity (activation), % at 26.1 µM | hit rate 0.13% among 650,000; in the data active = normalized activity above about 1.9%;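 note: purified mutant Fbw7 with reduced substrate affinity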
# MITF inh: blocks human microphthalmia-associated transcription factor. O75030. AlphaScreen MITF homodimerization, bead proximity signal. inhibition, % at 2.6 µM. hit rate 0.91% among 650,000. AID 1259374; in the data active = inhibition above about 50%;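 note: 0% = vehicle wells with protein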
# MITF confirm: confirmation of human MITF inhibitors. shares compounds with MITF inh. AlphaScreen MITF homodimerization, biotin/His-MITF beads. inhibition, % at 2.6 µM. hit rate 16% among 4,700. AID 1259372;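 active = inhibition above a cutoff derived from the DMSO control wells, cut at about 28% in these data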;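 note: 0% = MITF dimer wells with DMSO only; inhibitors lower the bead chemiluminescence by keeping MITF from dimerizing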
# AlphaScreen DR: AlphaScreen optical interference, dose response counter-screen; shares compounds with MITF inh; AlphaScreen optical interference counterscreen, cell-free; IC50, µM; hit rate 6% among 480; AID 1259373; call rule not given here
# AS interf ctr: AlphaScreen optical interference, counter-screen; shares compounds with MITF inh; LysRS AlphaScreen counterscreen, signal interference, triplicate; inhibition, % at 2.6 µM; hit rate 7.6% among 4,700; AID 1259376;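 active = inhibition above a cutoff derived from the DMSO control wells, cut at about 30% in these data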
# * = called active by the depositor; x = not tested or not shown. Sampled rows, rich in hits. Any-hit rate of the full collection: about 3.5%.
SMILES,TEAD-YAP block,GPR151 activ,FBW7 act,MITF inh,MITF confirm,AS interf ctr,others
CCC(C)c1ccccc1OCC(O)CN1CCCCC1 (stereo unspecified),15.6,0.3,0.0,-1.7,x,x,
COc1ccc(CN2CCC(N3CC(C)OC(C)C3)CC2)c(OC)c1 (stereo unspecified),10.0,-0.3,0.0,94.9*,-16.8,-4.2,
Fc1ccc(-c2cc(NCCCn3ccnc3)nc(-c3ccccn3)n2)cc1,4.9,-0.8,-1.0,55.8*,23.6,61.9*,
O=[N+]([O-])c1ccccc1S(=O)(=O)N1CCN(Cc2cccnc2)CC1,-13.2,-1.0,-0.4,73.9*,14.7,18.6,
O=C(/C=C/c1ccco1)N1CCN(Cc2nc3sc4c(c3c(=O)[nH]2)CCCC4)CC1,-8.7,1.9,0.1,-6.9,x,x,
CCC(=O)N1CCc2cc(S(=O)(=O)N3CC(C)CC(C)C3)ccc21 (stereo unspecified),-5.5,3.1,0.0,80.9*,4.9,13.9,
Cc1ccc(-c2ncn(-c3ccc(Nc4cc(-n5cnc(Nc6ccccc6)n5)c(F)cn4)cc3)n2)cn1,-4.2,-0.7,0.2,90.7*,52.0*,-10.4,AlphaScreen DR=>6.48
Cc1ccccc1CN1CCN(C2CCCCCC2)CC1,1.9,0.4,-0.2,68.8*,-7.8,2.0,
CCN1CCN(CCCOc2ccc(Cl)c(Cl)c2)CC1,-12.3,1.1,-0.1,28.1,x,x,
O=C1C2C(c3ccccc3)C=CC(c3ccccc3)C2C(=O)N1n1cnnc1 (stereo unspecified),-3.3,1.6,-0.1,3.8,x,x,
CC(C)c1ccc(OCC(=O)NCCS(=O)(=O)N2CCc3ccccc32)cc1,3.2,0.8,-0.1,80.5*,-7.2,-2.3,
COc1ccc(CCNc2nc(-c3ccc(C(N)=O)cc3)nc3c2ncn3C2CCCCC2)cc1,8.7,-1.2,0.0,-0.5,x,x,
CCN1CCN(CCOCCOc2ccccc2Br)CC1,4.3,1.2,0.0,55.7*,13.3,15.2,
Cc1cnn(-c2cc(N/N=C/c3ccc(O)cc3O)ncn2)c1,11.0,0.4,-0.5,35.9,x,x,
CCc1nnc(NS(=O)(=O)c2ccc(NC(=O)COc3ccccc3)cc2)s1,4.3,0.1,-0.1,65.4*,-3.5,-3.0,
CCn1c2ccccc2c2cc(CN3CCN(C(=O)c4ccccc4)CC3)ccc21,-0.9,0.4,-0.1,22.9,x,x,
Cc1ccc(-c2csc3nc[nH]c(=O)c23)cc1,-2.2,-1.5,-0.1,-13.1,x,x,
COC(=O)C1=C(N)Oc2cc(C)n(Cc3ccco3)c(=O)c2C1c1ccccc1Cl (stereo unspecified),-5.7,-1.1,-0.1,-0.1,x,x,
COc1ccc(NC(=O)c2sc3nc4c(c(-c5ccc(Cl)cc5)c3c2N)CCC4)cc1,6.0,-0.6,0.9,19.0,x,x,
Cc1ccc(CN2CCN(C(=O)c3ccccc3F)CC2)cc1,-0.8,3.5,-0.2,40.4,x,x,
c1ccc(OCCNc2ncnc3nc(Nc4nccc5ccccc45)[nH]c23)cc1,-2.2,1.7,-0.2,14.2,x,x,
O=C(O)c1ccc(-n2cnnn2)cc1Cl,5.7,1.6,-0.1,9.5,x,x,
CN(C)CC(C)(C)CNCC(=O)Nc1ccc(F)c(F)c1F,0.8,-0.4,0.1,69.8*,0.8,-2.0,
c1ccc(COc2ccc(OCCN3CCNCC3)cc2)cc1,-11.3,1.8,-0.3,70.5*,6.1,-3.5,
O=S(=O)(Cc1ccccc1)N1CCN(Cc2ccc(Br)cc2)CC1,1.1,1.5,-0.3,58.8*,10.4,8.7,
SMILES,TEAD-YAP block,GPR151 activ,FBW7 act,MITF inh,MITF confirm,AS interf ctr,others
COCCCNC(=O)/C(C#N)=C/c1ccc(-c2ccc(C(=O)O)c(Cl)c2)o1,2.3,1.7,-0.1,63.5*,66.7*,-4.1,AlphaScreen DR=>6.48
CCn1c2ccccc2c2cc(CN3CCN(Cc4ccccc4C(F)(F)F)CC3)ccc21,4.5,-1.7,-0.1,70.0*,14.5,17.4,
O=C(O)C1CC=CCC1C(=O)Nc1nncs1 (stereo unspecified),1.9,2.5,-0.1,53.0*,48.4*,-3.7,AlphaScreen DR=>6.48
COc1cccc(CN2CCN(Cc3cccc4ccccc34)CC2)c1,1.7,1.7,0.1,76.6*,-14.6,0.4,
CC(=O)Nc1ccc(S(=O)(=O)N2CCN(Cc3ccccc3C(F)(F)F)CC2)cc1,1.3,0.7,-0.1,69.6*,4.2,7.0,
O=C(Nc1ccccc1[N+](=O)[O-])c1ccc2ccccc2c1,-6.7,-3.4,-0.7,22.3,x,x,
CC(=O)c1cccc(OCCN2CCN(C)CC2)c1,-8.1,-0.1,-0.1,57.0*,9.0,16.0,
COc1cc(C(=O)Nc2nnc(COc3ccccc3)s2)cc(OC)c1OC,5.8,-0.5,-0.1,5.9,x,x,
C/C=C\C1=C(C(=O)O)N2C(=O)C(NC(=O)C(N)c3ccc(O)cc3)C2SC1 (stereo unspecified),-10.2,-1.1,0.3,50.8*,28.4*,4.6,AlphaScreen DR=>6.48
COc1ccc(-c2cn3nc(C)c(C)nc3n2)cc1OC,-54.3,0.9,-0.4,1.8,x,x,
Clc1ccc(-c2cnc3ccc(NCc4ccc5c(c4)OCO5)nn23)cc1,-8.6,-0.6,0.7,0.0,x,x,
CCOc1ccc(CN2CCN(Cc3cc(OC)ccc3OC)CC2)cc1,5.5,-1.1,0.3,79.0*,7.7,22.3,
Brc1ccc(CN2CCN(Cc3ccccc3)CC2)o1,0.7,0.4,-0.1,55.5*,4.4,15.2,
CCCSc1nnc(NC(=O)c2cc(Cl)ccc2OC)s1,-14.9,0.1,0.0,-0.5,x,x,
O=C(Nc1ccc(C(=O)Nc2ccc(C(=O)Nc3ccc(S(=O)(=O)O)c4cc(S(=O)(=O)O)cc(S(=O)(=O)O)c34)cc2)cc1)Nc1ccc(C(=O)Nc2ccc(C(=O)Nc3ccc(S(=O)(=O)O)c4cc(S(=O)(=O)O)cc(S(=O)(=O)O)c34)cc2)cc1,x,1.3,-0.1,71.0*,66.9*,7.0,AlphaScreen DR=>6.48
CCC(C)N1CCN(C(=O)c2cc(OC)c(OC)c(OC)c2)CC1 (stereo unspecified),-3.9,-0.7,0.0,51.4*,-8.9,-0.3,
Cc1cccc(C)c1NC(=O)C1(N(Cc2ccccc2)C(=O)c2ccn[nH]2)CCCCC1,1.4,1.1,0.4,14.5,x,x,
CCN(CC(=O)Nc1cccc(OC)c1)CC(=O)Nc1ccc(C)cc1Cl,7.8,2.0,-0.1,61.7*,4.4,18.1,
Nc1c(-c2nc(-c3ccccc3F)no2)nnn1-c1ccccc1C(F)(F)F,-15.8,3.9,0.2,3.0,x,x,
CCc1nc(SCC(=O)c2ccc(OC)cc2)n[nH]1,-7.9,-0.5,-0.1,50.6*,8.0,13.0,
CNC(=O)C1CN(CCOc2ccc(F)cc2)CCN1S(C)(=O)=O (stereo unspecified),0.1,0.2,-0.1,0.1,x,x,
CSc1nnc2c(n1)OC(c1cc(O)c(O)c(Br)c1)Nc1ccccc1-2 (stereo unspecified),-5.8,0.7,-0.4,6.8,x,x,
CC(=C\c1sc2oc3ccccc3c2[n+]1CCO)/C=C1/Sc2oc3ccccc3c2N1CCO,-0.9,-1.2,0.0,-8.4,x,x,

# High-throughput results from PubChem.
